Compounds with a hit are over-represented: about 7.4% of the library has one in this group of screens.
Rab9 prom act: activators of Rab9 promoter. Huh7 Rab9 promoter-luciferase reporter, luminescence, 24 h. Potency, µM (series often up to 9.22 µM), inactives show top-dose activation, negative = inhibition, hits mostly activators. 320,000 compounds, 2.8% hits. AID 485297; also: % of control where 0% means no effect; nearly all actives have a fitted effect of over 60% in size
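Huh7 reporter line, Rab9 promoter upstream of luciferase. Compound exposure 24 h at 37 °C in reduced-serum medium with 10% FBS. Read-out: luminescence.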
NPC1 promoter act: activates the NPC1 promoter | Potency, µM (titrated, usually from 9.22 µM), inactives show at the highest dose activation, actives largely listed as activators | 320,000 compounds, 2.4% hits | AID 485313 | Huh7 NPC1 promoter luciferase reporter, 24 h; also: % of control where 0% means no effect; nearly all actives have a fitted effect of over 60% in size
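Huh7 cells stably carrying NPC1 promoter–luciferase, plated in Opti-MEM with 10% FBS for 2 h, were exposed to compound in DMSO for 24 h at 37 °C; luciferase reagent was added for 10 min and luminescence read.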
FLuc counter: firefly luciferase modulation, counter-screen for miR-21 project. 360,000 compounds, 6.9% hits. purified FLuc, Km substrates, luminescence inhibition. Potency, µM (series often up to 57.5 µM), for inactives: at the top dose activity change, negative = inhibition, hits mostly inhibitors. P08659;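 also: plate controls were vehicle for no effect and reference inhibitor for full effect; nearly all actives have a fitted effect of over 55% in size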
Target sequence (P08659 whole entry, looked up): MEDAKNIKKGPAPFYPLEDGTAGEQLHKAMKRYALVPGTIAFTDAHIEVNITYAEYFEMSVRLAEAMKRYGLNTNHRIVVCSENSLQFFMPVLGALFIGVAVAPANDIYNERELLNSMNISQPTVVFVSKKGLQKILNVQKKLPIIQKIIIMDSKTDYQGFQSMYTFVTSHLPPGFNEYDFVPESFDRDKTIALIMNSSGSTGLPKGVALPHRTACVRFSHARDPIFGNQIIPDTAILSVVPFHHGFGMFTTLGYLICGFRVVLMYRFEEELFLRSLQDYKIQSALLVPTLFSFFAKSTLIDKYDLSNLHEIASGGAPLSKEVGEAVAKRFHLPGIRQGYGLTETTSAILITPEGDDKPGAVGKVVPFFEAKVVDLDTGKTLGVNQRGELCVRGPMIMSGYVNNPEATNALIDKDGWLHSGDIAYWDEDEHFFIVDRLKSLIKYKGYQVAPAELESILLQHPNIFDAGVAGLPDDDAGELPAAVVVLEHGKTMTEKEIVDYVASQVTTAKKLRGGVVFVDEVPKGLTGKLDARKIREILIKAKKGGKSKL
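Purified P. pyralis luciferase, 10 nM final, with Km-level 10 uM D-luciferin and 10 uM ATP in 50 mM Tris acetate pH 7.5, 10 mM Mg acetate, 0.01% Tween-20, 0.05% BSA; 6-point qHTS titration about 60 µM downward; luminescence read.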
SMN2 splice up: enhancers of SMN2 splice variant expression; HEK293 SMN2-luciferase splicing reporter, luminescence, 30-36 h; Potency, µM (top dose mostly 46.1 µM), for inactives: top-dose activity change, positive = activation, usual class: activators; 210,000 compounds, 2.8% hits; also: % of control where 0% means no effect; nearly all actives have a fitted effect of over 55% in size
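HEK293 cells carry an SMN2 […]–luciferase reporter in which exon 7 inclusion puts luciferase in frame. Cells were plated 10-12 h before compound addition, then incubated 30-36 h at 37C. ONE-Glo luminescence was read; sodium butyrate at 4.5 mM final served as control.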
ELG1 genotox: genotoxicity induction in ELG1-luciferase HEK293T cells. HEK293T ELG1-luciferase reporter, luminescence, 16 h. Potency, µM (series often up to 46 µM), for the others: at the top dose activity change, positive = activation, hits mostly activators. 330,000 compounds, 1.3% hits; also: % of control where 0% means no effect; nearly all actives have a fitted effect of over 60% in size
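16 hr compound incubation (37 °C, 5% CO2) of HEK293T cells carrying luciferase-tagged ELG1; luciferase then measured by ONE-Glo luminescence after 30 min at RT.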
The depositor's hits bear a star; [ ] = dose if it differs, or a comment. Calls follow the shape of the dose curve; as a rule, active = well fitted curve in the direction sought with a large enough effect; inconclusive = small, poorly fitted or top-dose-only effect, or another doubt; inactive = no such curve, though single readings can be large; an effect the other way counts as inactive or inconclusive. Potency is read from the fitted curve at half-maximal effect.

`CC1CCc2sc(C(=O)NCc3ccccn3)cc2C1` (stereo not drawn) gave Rab9 prom act inconclusive, NPC1 promoter act 25%, FLuc counter 19µM* and ELG1 genotox 18µM*.
Screening Cc1noc(C)c1C(=O)OCC(=O)NCc1ccccc1 returned Rab9 prom act -3%, NPC1 promoter act 2%, FLuc counter 2% and ELG1 genotox 1%.
Nc1nc2ccc(NC(=O)c3ccco3)cc2s1 was read as Rab9 prom act inconclusive, NPC1 promoter act inconclusive, FLuc counter 15µM* and ELG1 genotox inconclusive.
Screening COc1cc2ccccc2cc1C(=O)Nc1cccc(-c2nc3cc(C)ccc3o2)c1C returned FLuc counter -7% and SMN2 splice up -6%.
`O=C(O)c1ccccc1SCC(=O)N1CCc2ccccc21` gave Rab9 prom act inconclusive, NPC1 promoter act inconclusive, FLuc counter 21µM*, SMN2 splice up 27% and ELG1 genotox 14%.
For CCOC(=O)c1ccc(NC(=O)c2cc(=O)c3ccc(C)c(C)c3o2)cc1 the results were FLuc counter -5% and SMN2 splice up 1%.
Nc1nc(-c2ccc3c(c2)CCCC3)c(CC(=O)O)s1 was read as Rab9 prom act 4%, NPC1 promoter act -1%, FLuc counter 24µM* and ELG1 genotox -1%.
Screening c1ccc(-c2ccc(-c3ccccn3)s2)nc1 returned Rab9 prom act 4µM*, NPC1 promoter act inconclusive, FLuc counter 1.5µM* and ELG1 genotox inconclusive.
`CN1CCN(c2ccncc2S(=O)(=O)N2CCN(C)CC2)CC1` gave SMN2 splice up 1%[9.22 µM].
`COc1ccc2cc(-c3[nH]ncc3CN3CCCCO3)ccc2c1` gave Rab9 prom act inconclusive, NPC1 promoter act 18%, FLuc counter 15µM* and ELG1 genotox 12%.
Screening Brc1ccc(N=Nc2ccc3ccccc3n2)cc1 returned Rab9 prom act inconclusive, NPC1 promoter act inconclusive, FLuc counter 0.021µM* and ELG1 genotox inconclusive.
Screening CC(C)(C)C(=O)Nc1nc(-c2ccccc2)ns1 returned Rab9 prom act 0.63µM*, NPC1 promoter act 0.5µM*, FLuc counter 5.4µM*, SMN2 splice up 1.6µM* and ELG1 genotox 14%.
For COc1ccc(CC(=O)Nc2cccc(-c3nnc(-c4ccc(C)cc4)o3)c2)cc1OC the results were Rab9 prom act -5%, NPC1 promoter act -2%, FLuc counter 3µM*, SMN2 splice up -132% and ELG1 genotox -18%.
Screening Clc1cccc(/C=N/N2CCN(Cc3ccccc3)CC2)c1 returned Rab9 prom act inconclusive, NPC1 promoter act inconclusive, FLuc counter 17µM* and ELG1 genotox inconclusive.
Screening CCC/C=C(\CCC)C(NC(=O)c1ccccc1)c1ccc(C(=O)OC)cc1 (stereo not drawn) returned SMN2 splice up -38%.
Screening CN(CC(=O)Nc1ccc(Cl)c(C(F)(F)F)c1)C(=O)CCN1C(=O)C2CC=CCC2C1=O (stereo not drawn) returned Rab9 prom act -4%, NPC1 promoter act -2%, FLuc counter -1% and ELG1 genotox -1%.
`COC(=O)C(C)Oc1cc(OC(C)C(=O)OC)c2c(C)c(Cl)c(=O)oc2c1` (stereo not drawn) gave Rab9 prom act -4%, NPC1 promoter act 0%, FLuc counter 8%, SMN2 splice up 8% and ELG1 genotox 2%.
COc1ccccc1NC(=O)c1oc2ccccc2c1NC(=O)COc1cccc(C)c1 was read as FLuc counter -4% and SMN2 splice up -4%.
`COCCn1c(C)cc(C(=O)COC(=O)c2ccc[nH]c2=O)c1C` gave Rab9 prom act inconclusive, NPC1 promoter act inconclusive, FLuc counter 3µM*, SMN2 splice up -9% and ELG1 genotox inconclusive.
For Cc1ccc(S(=O)(=O)Nc2nc3ccc(N)cc3s2)cc1 the results were Rab9 prom act -1%, NPC1 promoter act 0%, FLuc counter 3% and ELG1 genotox 0%.
`COc1ccc(NC(=O)c2ccc(NC(=O)CCS(=O)(=O)c3cccs3)cc2)cc1Cl` gave FLuc counter 5% and SMN2 splice up 16µM*.
`Oc1ccccc1-c1cc(-c2ccccc2)no1` gave Rab9 prom act inconclusive, NPC1 promoter act 5.6µM*, FLuc counter 0.85µM*, SMN2 splice up 3.2µM* and ELG1 genotox inconclusive.
Screening NC(=O)c1c(NC(=O)Cc2ccccc2)sc2c1CCN(Cc1ccccc1)C2 returned Rab9 prom act 3%, NPC1 promoter act -5%, FLuc counter 1% and ELG1 genotox 2%.
COc1ccc(NC(=O)/C(C#N)=C/c2ccc(-c3ccc(Cl)c(C(=O)O)c3)o2)cc1 was read as Rab9 prom act 3.5µM*, NPC1 promoter act inconclusive, FLuc counter 0.48µM* and ELG1 genotox inconclusive.
For Cc1cccc(-n2c(O)c(C=NC3CCS(=O)(=O)C3)c3ccccc3c2=O)c1C (stereo not drawn) the results were Rab9 prom act -9%, NPC1 promoter act -11%, FLuc counter 0% and ELG1 genotox 2%.
`CCc1ccc(CN(C)C(=O)c2cc(COc3cccc(C(F)(F)F)c3)on2)nc1` gave Rab9 prom act 19%, NPC1 promoter act 6%, FLuc counter -8% and ELG1 genotox -5%.
For CCOC(=O)C1=C(CS(=O)(=O)c2ccc(F)cc2)NC(=O)NC1c1ccc(O)c(O)c1 (stereo not drawn) the results were Rab9 prom act 1%, NPC1 promoter act -2%, FLuc counter inconclusive and ELG1 genotox 1%.
Screening O=C(CSc1ccccn1)Nc1ccc2ccccc2c1 returned Rab9 prom act 2.8µM*, NPC1 promoter act 3.5µM*, FLuc counter 4.8µM* and ELG1 genotox inconclusive.
`Cc1ccc(-c2nnc(SCC(C)C)n2C)cc1` gave Rab9 prom act inconclusive, NPC1 promoter act inconclusive, FLuc counter inconclusive, SMN2 splice up 12% and ELG1 genotox -4%.
`Nc1ccc(O)cc1C(=O)OCC(=O)C12CC3CC(CC(C3)C1)C2` gave Rab9 prom act -6%, NPC1 promoter act 0%, FLuc counter 15µM*, SMN2 splice up -23% and ELG1 genotox -1%.
`CCOc1ccc(CCNC(=O)CN2C(=O)NC3(CCCC3)C2=O)cc1OCC` gave Rab9 prom act 1%, NPC1 promoter act -5%, FLuc counter -1% and ELG1 genotox 7%.
`COc1ccc(NC(=O)N2CCc3ccccc3C2)cc1OC` gave Rab9 prom act 17%, NPC1 promoter act 4%, FLuc counter inconclusive and ELG1 genotox inconclusive.
COc1ccc(C(=O)Oc2ccc(C(c3c(C)[nH][nH]c3=O)c3c(C)[nH][nH]c3=O)cc2)cc1 was read as FLuc counter 17µM* and SMN2 splice up 20%.

Screening results as filed in PubChem BioAssay.
